Screening results: PubChem, National Center for Advancing Translational Sciences (NCATS)
Most compounds without a hit are left out; they make up all but 8.3% or so of the library.
FMDV antiviral: foot and mouth disease virus antiviral activity | FMDV antiviral cell-based qHTS | Potency, µM (top dose mostly 57.9 µM), without a hit: at the top dose activity change, negative = inhibition, usual class: inhibitors | actives 1.2% (n = 410,000) | AID 1159524; calls by dose curve; tested in HEK293T cells; also: read-out not given here; potency is read from the fitted curve at half-maximal effect; nearly all actives have a fitted effect of over 45% in size
Marburg entry inh: blocks Marburg virus binding to or entry into cells. Marburg virus pseudotyped entry inhibition, cell reporter. Potency, µM (series often up to 37.8 µM), for the others: at the top dose activity change, negative = inhibition, actives largely listed as inhibitors. actives 1.8% (n = 300,000). AID 540276; calls by dose curve; tested in HEK293 cells; also: potency is read from the fitted curve at half-maximal effect
HCMV inh: human cytomegalovirus inhibition; actives 4.5% (n = 410,000); activity change, negative = inhibition, % at 57.5 µM; HFF cells, HCMV-luciferase reporter, 72 h; hits give low values; in the data active = activity change below about -60%; inconclusive = no clear call, values can overlap the other calls; inactive = above about -39%
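After 16 h attachment at 37C, HFF cells received test compound and HCMV-luciferase (1 PFU/cell); reporter luminescence read 72 h later, data normalized against buffer-only and known inhibitor Salinomycin.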
HCV inh: blocks hepatitis C virus | Huh7.5.1 HCVcc-Cre infection, luciferase reporter, 44 h | Potency, µM (titrated, usually from 41.8 µM), without a hit: at the highest dose activity change, negative = inhibition, most hits filed as inhibitors | actives 3.4% (n = 340,000); also: potency is read from the fitted curve at half-maximal effect
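Infectious HCVcc-Cre (~0.5 moi) was added to cells just after compound, with cells seeded 4 h earlier at 1,000 per well. Luciferase activity after 44 h culture reported infection; substrate was incubated 15 min at room temperature before reading.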
LASV entry inh: Lassa virus entry inhibition; Lassa virus pseudotype entry inhibition, cell reporter; Potency, µM (titrated, usually from 37.9 µM), without a hit: at the top dose activity change, negative = inhibition, most hits filed as inhibitors; actives 1.2% (n = 300,000); AID 540256; calls by dose curve; tested in HEK293 cells; also: potency is read from the fitted curve at half-maximal effect; nearly all actives have a fitted effect of over 50% in size
FBPA Giardia inh: inhibitors of Giardia lamblia fructose-1,6-bisphosphate aldolase | actives 0.71% (n = 290,000) | A8B2U2 | purified Giardia FBPA | AID 2451 | Potency, µM (highest dose often 59.6 µM), for inactives: at the highest dose activity, negative = inhibition, most hits filed as inhibitors; also: potency is read from the fitted curve at half-maximal effect; nearly all actives have a fitted effect of over 55% in size
Target sequence (A8B2U2 whole entry, looked up): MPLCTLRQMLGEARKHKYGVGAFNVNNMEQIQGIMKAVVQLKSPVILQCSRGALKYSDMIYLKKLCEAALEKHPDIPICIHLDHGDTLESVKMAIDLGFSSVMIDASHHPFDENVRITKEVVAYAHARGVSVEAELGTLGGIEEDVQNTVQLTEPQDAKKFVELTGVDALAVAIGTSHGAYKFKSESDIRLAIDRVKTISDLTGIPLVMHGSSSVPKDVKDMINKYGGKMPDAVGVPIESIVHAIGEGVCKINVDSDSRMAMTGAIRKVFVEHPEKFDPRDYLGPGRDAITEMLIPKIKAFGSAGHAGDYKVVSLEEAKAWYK
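Giardia FBPA (40 nM reagent) was preincubated 10 min at RT with compound (up to 57.5 uM final), then substrate plus GAPDH/TPI/NAD/arsenate coupling system with diaphorase/resazurin was added; resorufin fluorescence (525/598 nm) was read after 20 min.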
Numbers without * were called inactive; [ ] = dose if it differs, or a comment. Unless noted, calls follow the shape of the dose curve; as a rule, active = well fitted curve in the direction sought with a large enough effect; inconclusive = small, poorly fitted or top-dose-only effect, or another doubt; inactive = no such curve, though single readings can be large; an effect the other way counts as inactive or inconclusive. % is scaled to controls: 0 for no effect and ±100 for the full control effect.

What do the screens show for `COc1ccccc1/C=C/C=N/Nc1cccc(C(=O)O)c1`?
FMDV antiviral: -32%; Marburg entry inh: inconclusive; HCMV inh: 116; HCV inh: -22%; LASV entry inh: 5µM*; FBPA Giardia inh: -16%

What do the screens show for `COc1ccc(CCNC(=O)c2ccc(N(C)S(=O)(=O)c3ccc(C)cc3)cc2)cc1`?
FMDV antiviral: inconclusive; Marburg entry inh: -22%[46.1 µM]; HCMV inh: -11; HCV inh: 10µM*; LASV entry inh: inconclusive; FBPA Giardia inh: -7%

What do the screens show for `Cc1cc(NC(c2cccnc2)c2ccc3cccnc3c2O)no1` (centres undefined)?
FMDV antiviral: inconclusive; Marburg entry inh: inconclusive; HCMV inh: -104*; HCV inh: 2.5µM*; LASV entry inh: inconclusive; FBPA Giardia inh: -3%

What do the screens show for `Cn1c(C(=O)N2CCN(c3ncccn3)CC2)cc2c(=O)n(C)c3ccccc3c21`?
FMDV antiviral: -23%; Marburg entry inh: 0%; HCMV inh: -23; HCV inh: -6%; FBPA Giardia inh: 18µM*

What do the screens show for `COc1cccc(-c2nc(-c3ccc4c(c3)NC(=O)CO4)cs2)c1`?
FMDV antiviral: -15%; Marburg entry inh: inconclusive; HCMV inh: 2; HCV inh: 14µM*; LASV entry inh: 13%; FBPA Giardia inh: 0%

How did CCc1nn(CC(=O)N2CCCCC2)c(=O)c2cc3occc3n12 do in these assays?
FMDV antiviral: -18%; Marburg entry inh: 2%[46.1 µM]; HCMV inh: 3; LASV entry inh: inconclusive

How did Cc1ccc(/C=C/C(=O)c2ccc(O)cc2)cc1 do in these assays?
FMDV antiviral: 12%; Marburg entry inh: inconclusive; HCMV inh: -7; HCV inh: -12%; LASV entry inh: 8.9µM*; FBPA Giardia inh: -6%

Results for COc1ccc(NC(=O)CN(c2ccccc2F)S(=O)(=O)c2ccc(C)cc2)c(OC)c1 ?
FMDV antiviral: 1%; HCMV inh: -31; HCV inh: 11µM*; FBPA Giardia inh: 1%

What do the screens show for `CC(NCC(=O)Nc1cc(S(=O)(=O)N2CCCCCC2)ccc1Cl)c1ccccc1` (centres undefined)?
FMDV antiviral: inconclusive; HCMV inh: -27; HCV inh: 13µM*; FBPA Giardia inh: inconclusive

How did Clc1ccc2nnnc(-c3ccccc3)c2c1 do in these assays?
FMDV antiviral: inconclusive; Marburg entry inh: 6.5µM*; HCMV inh: -102*; HCV inh: 4.5µM*; LASV entry inh: 10µM*; FBPA Giardia inh: 7%

What do the screens show for `CC1CCCN(C(=O)CSc2c3c(nc4cc(Cl)ccc24)CCCC3)C1` (centres undefined)?
FMDV antiviral: inconclusive; Marburg entry inh: 19%[46.1 µM]; HCMV inh: -39; LASV entry inh: -44%[46.1 µM]

Results for Cc1ccc(-c2cc3ccccc3nc2N2CCOCC2)cc1 ?
FMDV antiviral: -19%; Marburg entry inh: 19%[46.1 µM]; HCMV inh: -29; HCV inh: 10µM*; LASV entry inh: 19%[46.1 µM]; FBPA Giardia inh: 7%

How did OCCNCCCCOc1cccc(Br)c1 do in these assays?
FMDV antiviral: -6%; Marburg entry inh: inconclusive; HCMV inh: -32; HCV inh: -20%; LASV entry inh: inconclusive; FBPA Giardia inh: 1%

Results for Nc1ccccc1NC(=O)c1ccc(CNC(=O)OCc2cccnc2)cc1 ?
FBPA Giardia inh: 3%

How did CC(=O)Cc1nsc(NC(=O)c2ccccc2)n1 do in these assays?
FMDV antiviral: 49%; Marburg entry inh: -2%; HCMV inh: -64*; HCV inh: 22%; LASV entry inh: 18%; FBPA Giardia inh: -1%

What do the screens show for `O=C(O)CCC(CP(=O)(O)O)C(=O)O` (centres undefined)?
FMDV antiviral: -4%; FBPA Giardia inh: 8%

What do the screens show for `O=[N+]([O-])C1C(c2ccccc2)C12c1ccccc1-c1ccccc12` (centres undefined)?
FMDV antiviral: 14µM*

What do the screens show for `CCC(=O)Nc1nnc(SCC(=O)NCC2CCCO2)s1` (centres undefined)?
FMDV antiviral: -13%; Marburg entry inh: 16%; HCMV inh: 9; HCV inh: 3.5µM*; LASV entry inh: inconclusive

What do the screens show for `CCOC(=O)c1c(NC(=O)CSc2cn(CCNC(=O)c3ccccc3OC)c3ccccc23)sc2c1CCC2`?
FMDV antiviral: -20%; Marburg entry inh: 13µM*; HCMV inh: -6; LASV entry inh: inconclusive

How did CCCN(CCC)C(=O)c1oc2ccccc2c1NC(=O)Cc1cccc(OC)c1 do in these assays?
FMDV antiviral: -9%; HCMV inh: -5; HCV inh: 11µM*; FBPA Giardia inh: -7%

Results for CCn1cc(C(=O)NCc2ccncc2)c(=O)c2cc(F)c(N3CCN(C(=O)c4ccco4)CC3)cc21 ?
FMDV antiviral: inconclusive; Marburg entry inh: 7%[46.1 µM]; HCMV inh: -18; HCV inh: inconclusive; LASV entry inh: 2%; FBPA Giardia inh: -4%

Results for Cc1cc(N2CCC(C)CC2)n2ncc(-c3ccccc3)c2n1 ?
FMDV antiviral: inconclusive; Marburg entry inh: inconclusive; HCMV inh: -64*; HCV inh: inconclusive; LASV entry inh: inconclusive; FBPA Giardia inh: -5%

How did COc1ccc(CNC(=O)c2cc3c(=O)[nH]c4ccccc4c3n2C)cc1 do in these assays?
FMDV antiviral: -16%; HCMV inh: inconclusive; HCV inh: -9%; FBPA Giardia inh: 5%

Results for C[C@H]1[C@@H](NC(=O)Nc2cccc(C(F)(F)F)c2)CC[C@@]23CCCN2C(=O)CCC[C@@H]13 ?
HCMV inh: -11

How did COc1cccc(NC(=S)Nc2cc(C)cc(C)n2)c1 do in these assays?
FMDV antiviral: 53%; Marburg entry inh: inconclusive; HCMV inh: -67*; HCV inh: inconclusive; LASV entry inh: 8%; FBPA Giardia inh: 1%

How did CC1CCCN(CCCNC(=O)c2ccc3c(c2)N(Cc2ccc(Cl)cc2)C(=O)c2ccccc2S3(=O)=O)C1 (centres undefined) do in these assays?
FMDV antiviral: -4%; Marburg entry inh: inconclusive; HCMV inh: -100*; LASV entry inh: inconclusive
